Source: PubChem BioAssay (NCI)
About 79,000 compounds went through this panel and 15% of them were active in at least one assay; those are over-represented in the sample as a whole. Unmarked numbers belong to inactive results. Active and inactive are the calls of the source. Rule as the data show it: active = growth inhibition above about 70%; inactive = the rest.

What was measured:
[1] = NCI Yeast Anticancer Drug Screen. Data for the rad50 strain (AID 155);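 also: 0% = growth of vehicle-only cultures of the same strain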; settings: S. cerevisiae rad50 strain growth inhibition, active compounds read high
How it was run: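 Yeast carrying a defined DNA repair defect were exposed to test compounds, and growth was compared with vehicle-treated controls to give percent inhibition.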

[2] = NCI Yeast Anticancer Drug Screen. Data for the mec2-1 strain (AID 157); settings: S. cerevisiae mec2-1 strain, active compounds read high
How it was run: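 Yeast mec2-1 mutant treated with compound. Readout: growth inhibition vs vehicle controls.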

[3] = NCI Yeast Anticancer Drug Screen. Data for the sgs1 mgt1 strain (AID 161);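 also: 0% = growth of cultures given vehicle only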; settings: S. cerevisiae sgs1 mgt1 strain, active compounds read high
How it was run: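 Inhibition of yeast growth, normalised to vehicle-treated controls, is reported for a strain bearing genetic alterations in DNA damage repair.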

[4] = NCI Yeast Anticancer Drug Screen. Data for the cln2 rad14 strain (AID 165);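 also: 0% = growth equal to vehicle treated cultures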; settings: S. cerevisiae cln2 rad14 strain, active compounds read high
How it was run: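 cln2 rad14 yeast strain; compound exposure; growth inhibition read vs vehicle controls.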

[5] = NCI Yeast Anticancer Drug Screen. Data for the bub3 strain (AID 167); settings: S. cerevisiae bub3 mutant strain, active compounds read high
How it was run: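 Compounds were applied to a genetically altered yeast strain carrying a cell-cycle control defect. Growth inhibition was scored against vehicle-treated controls.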

[6] = NCI Yeast Anticancer Drug Screen. Data for the mlh1 rad18 strain (AID 175); settings: S. cerevisiae mlh1 rad18 strain growth inhibition, active compounds read high
How it was run: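 Yeast w/ defined DNA-repair lesions; compound exposure; growth vs vehicle controls → % inhibition.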

[7] = at 5.0 µM (retest, dose inferred, filed as 0.5)
[8] = at 50.0 µM (retest, dose inferred, filed as 5.0)

Structure (SMILES)	growth inhibition [1, 7]	growth inhibition [1, 8]	growth inhibition ([1]; at 50.0 µM)	growth inhibition [2, 7]	growth inhibition [2, 8]	growth inhibition ([2]; at 50.0 µM)	growth inhibition [3, 7]	growth inhibition [3, 8]	growth inhibition ([3]; at 50.0 µM)	growth inhibition [4, 7]	growth inhibition [4, 8]	growth inhibition ([4]; at 50.0 µM)	growth inhibition [5, 7]	growth inhibition [5, 8]	growth inhibition ([5]; at 50.0 µM)	growth inhibition [6, 7]	growth inhibition [6, 8]	growth inhibition ([6]; at 50.0 µM)
C/C(CCSCc1ccccc1)=N/NC(N)=S	6%	44%	41.8%	4%	65%	55.9%	6%	78% (active)	63.9%	-5%	45%	33.2%	-1%	65%	54.1%	7%	76% (active)	66.7%
CC(=O)c1ccc(Br)cc1NC1=CC(=O)c2ncccc2C1=O	95% (active)	95% (active)	86.7% (active)	88% (active)	94% (active)	91.2% (active)	81% (active)	96% (active)	88.8% (active)	77% (active)	90% (active)	88.3% (active)	83% (active)	95% (active)	89.7% (active)	87% (active)	95% (active)	87.3% (active)
O=[N+]([O-])c1cc(CN(CCO)CCO)c(O)c2ncccc12	99% (active)	99% (active)	99.1% (active)	98% (active)	100% (active)	94% (active)	96% (active)	100% (active)	99% (active)	97% (active)	99% (active)	91.3% (active)	95% (active)	99% (active)	95.7% (active)	96% (active)	99% (active)	97.2% (active)
COc1ccc(C(=O)C(CN2CCCC2)CN2CCCC2)cc1	-1%	75% (active)	47.6%	4%	88% (active)	88.1% (active)	-5%	82% (active)	44%	2%	54%	7.4%	-5%	81% (active)	59.5%	3%	79% (active)	69.3%
CCOc1cc(/C=N/NC(=S)NC23CC4CC(CC(C4)C2)C3)ccc1O	-3%	11%	40.6%	-5%	30%	40.5%	0%	61%	41.3%	49%	16%	45.1%	-7%	-100%	9.55%	1%	29%	47.6%
CCOC(=O)CNC(=O)Sc1ccc(C(C)(C)C)cc1C	17%	32%	0.05%	22%	74% (active)	19.8%	17%	60%	82% (active)	19%	84% (active)	75.7% (active)	14%	92% (active)	69.7%	29%	50%	26.7%
CC(=O)Oc1cc2c(cc1OC(C)=O)OCC(c1ccc(C)cc1)C2 (configuration not stated)	8%	65%	53.1%	8%	49%	57.9%	4%	61%	32.1%	2%	72% (active)	64%	8%	87% (active)	73.7% (active)	0%	64%	75.8% (active)
CC(=O)[O-].CC(=O)[O-].CC(=O)[O-].CC(=O)[O-].Cn1c(=O)c2[nH]cnc2n(C)c1=O.Cn1c(=O)c2[nH]cnc2n(C)c1=O.[Rh+2].[Rh+2]	3%	20%	43.3%	12%	23%	27.6%	12%	13%	-39.7%	9%	9%	-5.35%	11%	19%	-29.4%	48%	62%	23.1%
CCC(CC)COC(=O)C(C)=O	-2%	1%	-11.7%	2%	0%	19.4%	1%	3%	18.1%	-1%	-4%	25.6%	0%	5%	4.3%	-1%	2%	26.9%
COc1ccc(OC)c(N=Nc2c(C)[nH]n(C(N)=S)c2=O)c1	-6%	47%	79.3% (active)	-3%	34%	19%	7%	34%	80.7% (active)	-2%	27%	10.6%	-14%	26%	42.1%	11%	25%	66.7%
OCC(CO)C1c2cccc3ccc4cccc1c4c23	0%	30%	64.5%	-3%	24%	17.8%	-2%	46%	85.7% (active)	-6%	37%	67.3%	13%	42%	53.5%	-4%	49%	81.4% (active)
CC(=O)c1ccc(OCc2ccccc2)cc1	1%	-6%	-2.25%	1%	5%	-15.5%	16%	-6%	-17.9%	-3%	2%	63.9%	2%	3%	9.75%	-3%	-9%	15.2%
Cc1cc(Cl)c2c(c1)C(=N/O)/C(=C\c1ccco1)O2	100% (active)	99% (active)	88% (active)	100% (active)	99% (active)	90.3% (active)	96% (active)	99% (active)	83.5% (active)	77% (active)	99% (active)	88% (active)	100% (active)	99% (active)	89% (active)	99% (active)	99% (active)	85.2% (active)
CCN(CC)CC(C)(C)C(=O)/C=C/c1ccc(Cl)c(Cl)c1	6%	98% (active)	97.9% (active)	9%	98% (active)	99.2% (active)	18%	94% (active)	98% (active)	4%	97% (active)	89.2% (active)	1%	98% (active)	98.8% (active)	8%	97% (active)	99% (active)
O=C(O)/C(Cl)=C(\Cl)C(=O)Nc1cccc(C(F)(F)F)c1	65%	99% (active)	99.5% (active)	56%	100% (active)	99.7% (active)	68%	100% (active)	99.7% (active)	43%	99% (active)	99.3% (active)	88% (active)	99% (active)	99.6% (active)	49%	99% (active)	99.5% (active)
Cc1nc(N2N=C(c3ccc(Cl)cc3)CCC2=O)sc1[N+](=O)[O-]	10%	85% (active)	85% (active)	13%	65%	86.5% (active)	-1%	71% (active)	83.7% (active)	12%	46%	82% (active)	10%	88% (active)	84% (active)	-12%	92% (active)	65.2%
O=S(=O)(c1ccc(OCC(O)COc2ccc(S(=O)(=O)c3ccc(OCC4CO4)cc3)cc2)cc1)c1ccc(OCC2CO2)cc1 (configuration not stated)	-5%	-9%	21.6%	4%	11%	37.2%	0%	19%	63.1%	3%	25%	2.95%	-4%	-2%	-20.5%	8%	29%	78.1% (active)
CC(C)CCCCCCCCCCCCC(=O)NCC(=O)NC1C(C)OC(Nc2ncnc3nc[nH]c23)C(O)C1O (configuration not stated)	22%	22%	29.1%	54%	32%	9.55%	43%	45%	34.5%	5%	10%	2.2%	58%	23%	77.1% (active)	52%	35%	19.4%
O=Cc1cc(S(=O)(=O)c2ccc(O)c(C=O)c2)ccc1O	12%	22%	98.7% (active)	32%	38%	98.7% (active)	17%	25%	98.8% (active)	23%	25%	97.5% (active)	5%	11%	99% (active)	26%	22%	98.6% (active)
